This passage reports outcome results from PubChem BioAssay AID489025 (Southern Research Specialized Biocontainment Screening …, 2010).

Structures are written as SMILES. The campaign covered roughly 2,300 compounds. About 790 (34%) were called active. The rule behind the calls is not given here. The list shows a part of the results. Measured potencies and affinities stand elsewhere.

The experiment in a line: THP-1 cell cytotoxicity, dose response, cytotoxicity control for non-replicating M. tuberculosis project (AID 489025). As to conditions: THP-1 cell viability; series mostly up to 40 µM.
Take `O=C(NCCC1=CCCCC1)c1ccc(Br)o1`: the result was inactive.

Turning to `CC(=O)c1cccc(NC(=O)C2COc3ccccc3O2)c1` (centres undefined), the outcome was inactive.

`CCCc1cc(=O)n2[nH]c(C)c(-c3ccccc3)c2n1`: the compound was called inactive.

Turning to `Cc1ccc(C(=O)CCNc2ccc(Br)cc2)o1`, the compound was classed as inactive.

Consider `CC(=O)n1cc(/C=C2/N=C(c3ccccc3)OC2=O)c2ccccc21`, for which the result was inactive.

As for `CCCOC(=O)c1ccc(-c2ccc(C=O)o2)cc1`, the outcome was inactive.

`Cc1cccc(C)c1N1C(=O)CC(N2CCSCC2)C1=O` (centres undefined): the result was inactive.

`Cc1ccc(-c2noc(CCC(=O)Nc3cccc(C#N)c3)n2)cc1`: the compound was called inactive.

Regarding `O=C(COC(=O)c1cccc([N+](=O)[O-])c1)NCc1cccs1`, the result was inactive.

Turning to `CCOC(=O)N/N=C\c1ccc([N+](=O)[O-])s1`, the compound was classed as inactive.

For `CCCOC(=O)c1ccc(NC(=O)Cc2cccs2)cc1`, the call was inactive.

Consider `COC(=O)N/N=C/c1ccc([N+](=O)[O-])s1`, for which the call was inactive.

Consider `C/C(Cn1nnc([N+](=O)[O-])n1)=N\NC(=O)c1ccncc1`, for which the outcome was inactive.

On to `Brc1c(CSc2nncc3ccccc23)nc2ccccn12`, for which the call was inactive.

In the case of `CCN(CC)c1ccc2cc(C(=O)NCc3ccc(F)cc3)c(=N)oc2c1`, the outcome was inactive.

As for `O=c1oc2ccccc2nc1/C=C(\O)c1ccc(Br)cc1`, the call was inactive.

Turning to `C/C(=N/NC(=O)c1ccco1)c1ccc(Br)s1`, the outcome was inactive.

With `CC(C)(C)NCC1(CO)SC(N)=NC1=O` (centres undefined), the compound was classed as inactive.

`COc1n[nH]c(C(=O)Nc2cc(F)ccc2C)c1[N+](=O)[O-]`: the compound was called inactive.

Regarding `O=C(C/C=N\OCc1ccc([N+](=O)[O-])cc1)Nc1ccc(F)cc1F`, the call was inactive.

Take `CCc1cc2c3c(c1)C(C)CC(C)(C)N3C(=O)/C2=C1\SC(=O)NC1=O` (centres undefined): the call was inactive.

As for `O=C(COC(=O)COc1ccc(Nc2ccccc2)cc1)NCc1ccco1`, the compound was classed as inactive.

For the compound `COc1ccccc1N1CCN(C(=O)c2ccc([N+](=O)[O-])s2)CC1`, the outcome was inactive.

For `COC(=O)CC(=O)N1CCN(c2ccc(Cl)c(Cl)c2)CC1`, the compound was called inactive.

On to `CC(C)(C)c1ccc(OCCCC(=O)NC2=NCCS2)cc1`, for which the compound was classed as inactive.

For the compound `COc1cc(C=O)ccc1OCCOCCOc1ccc(Cl)cc1`, the outcome was inactive.

Turning to `O=C1/C(=C\c2ccco2)SC(=S)N1c1ccc(O)cc1`, the result was inactive.

Take `CCOc1cc(C=O)cc(N=Nc2cccc([N+](=O)[O-])c2)c1O`: the result was inactive.

`O=C(Oc1ccccc1)c1cccc(COC(=O)c2cnccn2)c1`: the result was inactive.

`CCOC(=O)C1CSC(CC(=O)Nc2ccc(Cl)c(Cl)c2)C(=O)N1` (centres undefined): the outcome was inactive.

Take `CC(C)(C)NC(=O)C(=O)NNC(=O)COc1ccc(Br)cc1`: the result was inactive.

As to `CC(/C=C/c1ccccc1)=N\NC(=O)c1ccc2c(c1)OCCO2`, the call was inactive.

Regarding `O=C(N/N=C\C=C\c1ccco1)c1cncc(Br)c1`, the compound was classed as inactive.

Regarding `CCC(=O)c1ccc(OC(=O)c2ccc(Br)o2)cc1`, the result was inactive.

On to `Cc1cc(C)n2[nH]c(=O)c(N=Nc3cccc(Cl)c3)c2n1`, for which the call was inactive.

For the compound `Clc1ccc2c(N3CCCC3)ccnc2c1`, the result was inactive.

For `Cc1ccc2[nH]c(C)c(CCNC(=O)c3cc4cc([N+](=O)[O-])ccc4oc3=O)c2c1`, the compound was classed as inactive.

With `CCc1ccc(OCCCC(=O)NCc2ccco2)cc1`, the result was inactive.

Consider `O=C(COc1ccc([N+](=O)[O-])cc1)NNC(=O)c1cccs1`, for which the outcome was inactive.

On to `COc1ccc(OCCOC(=O)c2cccs2)cc1`, for which the outcome was inactive.

On to `CCCOC(=O)c1ccc(OC(=O)c2ccco2)cc1`, for which the result was inactive.

Turning to `c1ccc2[nH]c(NC3=NCCC3)nc2c1`, the call was inactive.

In the case of `Cc1cc2n(n1)SC(Nc1ccccc1)N2` (centres undefined), the outcome was inactive.

On to `O=C(COC(=O)c1cc(Br)ccc1Cl)NC1CCCC1`, for which the outcome was inactive.

As for `COC(=O)COc1ccc2c(-c3cccc([N+](=O)[O-])c3)cc(=O)oc2c1`, the outcome was inactive.

Turning to `O=C(CN1CCC(NC(=O)c2cccc(F)c2)CC1)Nc1ccc(Br)cc1`, the compound was classed as inactive.

For the compound `NC(=O)C1(N2CCCCC2)CCN(C2CC(=O)N(CCc3ccccc3)C2=O)CC1` (centres undefined), the call was inactive.

On to `c1ccc(OCc2nnc3sc(-c4cccs4)nn23)cc1`, for which the compound was classed as inactive.

With `c1ccc(OCc2nn3c(-c4ccccn4)nnc3s2)cc1`, the outcome was inactive.

For `CCOC(=O)Cn1cc(C#N)c2cccc(CC)c21`, the compound was called inactive.

On to `Cc1occc1C(=O)N/N=C/C(Br)=C\c1ccccc1`, for which the outcome was inactive.

Regarding `O=C(O)c1ccccc1-c1ccccc1C(=O)Nc1nc2ccccc2s1`, the result was inactive.

`Cc1oc(=O)c(NC(=O)c2ccccc2)cc1C(=O)c1ccccc1`: the result was inactive.

Regarding `O=C(COC(=O)c1ccc(O)cc1O)c1ccc2c(c1)OCO2`, the result was inactive.

For the compound `O=C(COC(=O)c1cc(Br)ccc1O)Nc1ccc2c(c1)OCO2`, the compound was called inactive.

With `COc1ccc(OC(=O)c2cc3ccccc3o2)cc1`, the outcome was inactive.

Take `CCCC(O)(CCC)C(=O)NNc1ccc(C)cc1`: the outcome was inactive.

Consider `O=c1[nH][nH]c(-c2ccccc2O)c1C(C[N+](=O)[O-])c1cccc(Cl)c1` (centres undefined), for which the outcome was inactive.

Turning to `CC(C)[C@H]1CN=C2N(C[C@H](C)NC(=O)CCC3CCCCC3)[C@H](Cc3ccc(O)cc3)CN21`, the call was inactive.

Consider `O=C(CN1CCC(Cc2ccccc2)CC1)NC(=O)NC1CCCCC1`, for which the compound was called inactive.

For the compound `CCCC(=O)N1CCC(Cc2ccccc2)CC1`, the outcome was inactive.

Consider `C[C@@H]1CN=C2N(CCNC(=O)CCC3CCCCC3)[C@H](Cc3ccc(O)cc3)CN21`, for which the compound was called inactive.

As to `O=C(c1ccccc1)C1CN(Cc2ccccc2)CCC1(O)c1ccccc1` (centres undefined), the call was inactive.

For `CC(C)CNc1nc(=S)nc(N(C)C)[nH]1`, the result was inactive.

For `O=C(COc1ccc(Br)cc1)Nc1ccc([N+](=O)[O-])cn1`, the compound was classed as inactive.

`COc1ccc(Cc2nnc(-c3ccccc3)o2)cc1`: the compound was called inactive.

With `CCn1nnc(NC(=O)c2sc3ccccc3c2Cl)n1`, the result was inactive.

With `O=C(Nc1nccs1)c1sc2ccccc2c1Cl`, the compound was classed as inactive.

Regarding `NC1CCN(c2c(F)cc3c(=O)c(C(=O)O)cn(C4CC4)c3c2Cl)C1` (centres undefined), the compound was called inactive.

Regarding `Cc1ccc(NC(=O)COC(=O)C(NS(=O)(=O)c2ccc(Cl)cc2)C(C)O)cc1C` (centres undefined), the compound was classed as inactive.

`CCc1ccccc1NC(=O)C1COc2ccccc2O1` (centres undefined): the compound was classed as inactive.

Regarding `CCOCCOC(=O)c1ccc(NC(=O)C2COc3ccccc3O2)cc1` (centres undefined), the outcome was inactive.

`CCOC(=O)c1cc2cc3ccccc3cc2oc1=O`: the call was inactive.

For `Cc1ccc2nc(CCc3nc4ccc(C)cc4[nH]3)[nH]c2c1`, the compound was called inactive.

With `O=C(COC(=O)CC1CCCC1)Nc1ccc(Cl)cn1`, the compound was called inactive.

In the case of `CCOc1ccc(OCC(=O)Nc2ccc(OC)cc2)cc1`, the compound was classed as inactive.

Consider `CC(=O)c1ccc(OC(=O)c2ccc(-n3nc(C)cc3C)cc2)cc1`, for which the outcome was inactive.

With `Cc1cc(C)n(-c2ccc(C(=O)Oc3ccc4c(c3)OCO4)cc2)n1`, the call was inactive.

Consider `CCOC(=O)c1nn(-c2ccccc2)c2nc(Nc3ccccc3)cc(=O)n12`, for which the call was inactive.
